Assay [1] concerns the target Calcium and integrin-binding protein 1 (Homo sapiens) (UniProt Q99828). Briefly: Primary qHTS for Identification of Calcium Integrin Binding Protein 1 (CIB1) Competitor (AID 1508620).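 Also: GST tagged CIB1 binding a fluorescein labelled alphaIIb integrin peptide tracer; top concentration of the series differs between compounds.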 In a few lines: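 Fluorescence polarization competition: CIB1-GST (1 uM final) preincubated with compound 15 min at room temperature, then FITC-labeled alphaIIb peptide (100 nM final) added for another 15 min. Polarization read at Ex 480/Em 540.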
Background: qHTS replaces the single test concentration by a dilution series.

Assay [2] addresses Cytochrome P450 2D6 (Homo sapiens) (UniProt P10635). Briefly: Cytochrome P450 family 2 subfamily D member 6 (CYP2D6) small molecule antagonists: luciferase biochemical (cell-free) qHTS assay (AID 1645840; active = well fitted curve in the direction sought with a large enough effect in the repeat runs; an effect the other way counts as inactive or inconclusive; also: nearly all actives have a fitted effect of over 55% in size; also: potency is read from the fitted curve at half-maximal effect). Summed up: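 P450-Glo luminescent screen: recombinant CYP2D6 enzyme–proluciferin substrate mix preincubated with compound 10 min at room temperature, then NADPH regeneration added for 1 h at room temperature. Detection reagent added for 20 min; luciferin light read as relative luminescence units.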

Assay [3] has as its target Cytochrome P450 2C9 (Homo sapiens) (UniProt P11712). Briefly: Cytochrome P450 family 2 subfamily C member 9 (CYP2C9) small molecule antagonists: luciferase biochemical (cell-free) qHTS assay (AID 1645842; active = well fitted curve in the direction sought with a large enough effect in the repeat runs; an effect the other way counts as inactive or inconclusive; also: nearly all actives have a fitted effect of over 55% in size; also: potency is read from the fitted curve at half-maximal effect). In a few lines: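 Luminescence, after 20 min with luciferin detection reagent, reflected CYP2C9 turnover during a 1 h NADPH-driven reaction at 37C. Enzyme-substrate mix contained 0.4% bovine serum albumin and was preincubated with compound 10 min at room temperature.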

A short description of assay [4]: Primary qHTS for inhibitors of nuclear receptor binding SET domain protein 2 (NSD2) in an isogenic RCH-ACV NSD2 p.E1099K mutant (9B) (AID 1645876). Also: nearly all actives have a fitted effect of over 70% in size. Also: potency is read from the fitted curve at half-maximal effect.
Assay [5] in a line: Primary qHTS for inhibitors of nuclear receptor binding SET domain protein 2 (NSD2) in an RCH-ACV wild type WT cells (2C) (AID 1645877). Also: nearly all actives have a fitted effect of over 70% in size. Also: potency is read from the fitted curve at half-maximal effect.

“And” between values parts separate entries of the source, which are not always exact repeats. Equal entries are not always repeated. Inconclusive results are not listed. The source made the active and inactive calls. Unless noted, calls follow the shape of the dose curve; as a rule, active = well fitted curve in the direction sought with a large enough effect; inconclusive = small, poorly fitted or top-dose-only effect, or another doubt; inactive = no such curve, though single readings can be large; an effect the other way counts as inactive or inconclusive.

Chain of Calcium and integrin-binding protein 1 (Homo sapiens) (Q99828 whole entry, looked up): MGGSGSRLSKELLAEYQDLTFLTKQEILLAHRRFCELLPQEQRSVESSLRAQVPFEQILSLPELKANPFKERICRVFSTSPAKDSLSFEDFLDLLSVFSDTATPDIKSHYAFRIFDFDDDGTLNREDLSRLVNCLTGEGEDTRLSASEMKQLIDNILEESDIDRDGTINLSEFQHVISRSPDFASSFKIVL
Chain of Cytochrome P450 2C9 (Homo sapiens) (P11712 whole entry, looked up): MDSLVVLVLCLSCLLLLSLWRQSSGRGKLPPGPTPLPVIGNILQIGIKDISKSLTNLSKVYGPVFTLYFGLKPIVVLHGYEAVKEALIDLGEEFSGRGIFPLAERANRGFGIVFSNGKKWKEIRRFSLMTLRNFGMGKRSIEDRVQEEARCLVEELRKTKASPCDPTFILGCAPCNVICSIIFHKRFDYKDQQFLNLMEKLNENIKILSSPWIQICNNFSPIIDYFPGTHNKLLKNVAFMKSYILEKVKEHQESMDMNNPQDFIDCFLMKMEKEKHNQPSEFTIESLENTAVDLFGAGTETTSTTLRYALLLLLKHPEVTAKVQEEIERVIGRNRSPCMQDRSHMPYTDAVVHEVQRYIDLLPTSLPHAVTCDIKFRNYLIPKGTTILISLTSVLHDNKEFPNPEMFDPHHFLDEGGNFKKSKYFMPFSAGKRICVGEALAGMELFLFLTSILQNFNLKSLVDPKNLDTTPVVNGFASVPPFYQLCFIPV
Chain of Cytochrome P450 2D6 (Homo sapiens) (P10635 whole entry, looked up): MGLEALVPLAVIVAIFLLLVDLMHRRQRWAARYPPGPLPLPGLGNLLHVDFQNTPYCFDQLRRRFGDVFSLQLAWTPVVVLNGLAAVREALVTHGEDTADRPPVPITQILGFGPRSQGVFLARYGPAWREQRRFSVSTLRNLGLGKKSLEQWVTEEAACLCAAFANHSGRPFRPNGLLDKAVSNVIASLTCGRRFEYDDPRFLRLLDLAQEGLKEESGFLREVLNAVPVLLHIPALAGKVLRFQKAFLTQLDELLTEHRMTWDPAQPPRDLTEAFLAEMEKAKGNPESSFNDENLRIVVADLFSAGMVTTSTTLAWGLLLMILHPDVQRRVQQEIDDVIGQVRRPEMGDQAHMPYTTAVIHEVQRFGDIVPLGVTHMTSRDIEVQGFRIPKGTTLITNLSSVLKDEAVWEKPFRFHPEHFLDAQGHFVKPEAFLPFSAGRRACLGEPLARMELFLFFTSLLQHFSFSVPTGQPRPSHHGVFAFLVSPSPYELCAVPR

On to `N#CC(CCCN1CCC(O)(c2ccc(Cl)cc2)CC1)(c1ccccc1)c1ccccc1`, for which the Potency entry in assay [1] was “inactive”. Moreover, the Potency in assay [2] is 0.536 µM (active); in assay [3], 23.9 µM (active); in assay [4] it was 5.15 µM (active); in assay [5], 6.49 µM (active).

Regarding `CC[C@H]1CN(c2nc(N)c(C(N)=O)nc2Cl)CCN1C1CCN(Cc2ccc(Cl)cc2)CC1`, the Potency entry in assay [1], in assay [4] and in assay [5] was “inactive” throughout. In addition, the Potency in assay [2] is 12 µM (active); in assay [3] it was 7.56 µM (active).

On to `Cn1nc(-c2ccc(C(F)(F)F)cc2)nc2c(=O)n(C)c(=O)nc1-2`, for which the Potency result in assay [1] and in assay [3] was “inactive” in each case. The Potency in assay [2] was 0.239 µM (active); in assay [4] it was 2.58 µM (active); in assay [5], 2.3 µM (active).

Turning to `Cn1ncc(Cl)c1-c1cc(C(=O)NC(CN)Cc2ccc(F)c(F)c2)oc1Cl` (stereo not given), the Potency result in assay [1] was “inactive”. The Potency was 12 µM (active) and 13.5 µM (active) in assay [2]; 8.49 µM (active) in assay [3]; 728 nM (active) and 833 nM (active) in assay [4]; 817 nM (active) and 742 nM (active) in assay [5].

Turning to `CC(C)n1nc(C#Cc2ccccc2)c2c(N)ncnc21`, in assay [1], the Potency entry was “inactive”. Further, the Potency in assay [2] was 19 µM (active); in assay [3], 0.601 µM (active); in assay [4], 1.83 µM (active); in assay [5] it was 3.25 µM (active).

As for `CCN1CCN(Cc2ccc(C(=O)Nc3ccc(C)c(Oc4ccc5c(c4)CC(=O)N5)c3)cc2C(F)(F)F)CC1`, the Potency result in assay [1] was “inactive”. Moreover, the Potency in assay [2] was 16.9 µM (active); in assay [3], 23.9 µM (active); in assay [4], 16.3 µM (active); in assay [5] it was 16.3 µM (active).

For the molecule `Cc1cc2sc(NC(=O)Cc3ccccc3)nc2cc1Cl`, the Potency entry in assay [1], in assay [2], in assay [3], in assay [4] and in assay [5] was “inactive” each time.

As for `O=C(Nc1cccnc1)c1cc(-c2ccnc(F)c2)ccc1OCc1ccccc1`, the Potency entry in assay [1], in assay [2], in assay [4] and in assay [5] was “inactive” in each case. Besides, the Potency in assay [3] is 1.51 µM (active).

As to `COc1cc(/C=N\NC(=O)c2ccc3c(c2)OCO3)ccc1OCc1ccccc1`, the Potency entry in assay [1], in assay [4] and in assay [5] was “inactive” throughout. Also, the Potency in assay [2] and in assay [3] was 2.39 µM (active) in each case.

As for `O=C(Nc1nc2ccc([N+](=O)[O-])cc2s1)C1CCCCC1`, the Potency entry in assay [1] is “inactive”. The Potency in assay [2] is 1.9 µM (active); in assay [3] it was 19 µM (active); in assay [4] it was 20.5 µM (active); in assay [5] it was 12.9 µM (active).

For the molecule `Cc1onc(-c2ccccc2)c1C(=O)N1CCN(c2ccc([N+](=O)[O-])cc2Cl)CC1`, the Potency entry in assay [1], in assay [4] and in assay [5] was “inactive” in each case. Moreover, the Potency in assay [2] was 5.35 µM (active); in assay [3], 9.52 µM (active).

With `Clc1ccc(Nc2nc3ccccc3c3nc(C4CCCCC4)[nH]c23)cc1Cl`, the Potency result in assay [1] and in assay [2] was “inactive” in each case. Further, the Potency was 6.01 µM (active) in assay [3], 16.3 µM (active) in assay [4] and 16.3 µM (active) in assay [5].

Regarding `O=C(NCc1cccs1)c1cc2nc(-c3ccco3)cc(C(F)(F)Cl)n2n1`, the Potency entry in assay [1], in assay [4] and in assay [5] was “inactive” throughout. Further, the Potency was 7.56 µM (active) in assay [2] and 0.301 µM (active) in assay [3].

`O=C(NCCCn1ccnc1)c1cc(-c2ccco2)on1`: in assay [1], the Potency result is “inactive”. Further, the Potency in assay [2] is 8.49 µM (active); in assay [3], 9.52 µM (active); in assay [4] it was 14.5 µM (active); in assay [5], 10.3 µM (active).

For the molecule `COc1ccc(C(=O)Nc2c(Cl)cncc2Cl)cc1OC1CCCC1`, the Potency result in assay [1], in assay [2], in assay [4] and in assay [5] was “inactive” each time. The Potency in assay [3] is 6.74 µM (active).

Regarding `C#CCNCc1cc2cc(OCc3ccccc3)ccc2[nH]1`, the Potency entry in assay [1], in assay [4] and in assay [5] was “inactive” throughout. In addition, the Potency is 23.9 µM (active) in assay [2] and 3.79 µM (active) in assay [3].

Take `COc1cc(OC)c2c(=O)[nH]c(-c3cc(C)c(OCCO)c(C)c3)nc2c1`: the Potency result in assay [1] and in assay [2] was “inactive” throughout. Moreover, the Potency in assay [3] is 12 µM (active) and 10.7 µM (active); in assay [4], 12.9 µM (active) and 14.8 µM (active); in assay [5], 10.3 µM (active) and 11.8 µM (active).

In the case of `COc1ccc2c(NC(=O)Nc3cccc(C(F)(F)F)n3)ccnc2c1`, the Potency result in assay [1] and in assay [2] was “inactive” throughout. Also, the Potency was 3.01 µM (active) in assay [3], 4.09 µM (active) in assay [4] and 3.25 µM (active) in assay [5].

Consider `O=C(COc1ccc2ccccc2c1Br)Nc1cccnc1`, for which the Potency entry in assay [1], in assay [4] and in assay [5] was “inactive” each time. The Potency in assay [2] was 0.301 µM (active); in assay [3], 8.49 µM (active).

With `Cc1ccc(S(=O)(=O)NCc2ccc(C(=O)NCCN(Cc3ccccc3)C(C)C)cc2)cc1`, the Potency result in assay [1] is “inactive”. The Potency in assay [2] was 12 µM (active); in assay [3], 9.52 µM (active); in assay [4], 16.3 µM (active); in assay [5] it was 23 µM (active).

For `N#Cc1cc(CN2CCC(Nc3ncnc4sc(Cl)cc34)CC2)ccc1F`, the Potency entry in assay [1] and in assay [3] was “inactive” in each case. Also, the Potency was 1.51 µM (active) in assay [2], 14.5 µM (active) in assay [4] and 20.5 µM (active) in assay [5].

As to `Cc1nc(C#Cc2ccnc(Cl)c2)c(C)n1-c1ccc(F)cc1`, the Potency entry in assay [1] and in assay [3] was “inactive” throughout. Besides, the Potency in assay [2] was 19 µM (active); in assay [4], 11.5 µM (active); in assay [5] it was 11.5 µM (active).

Turning to `CC(C)OC(=O)N1CCC(Oc2ncnc3c2cnn3-c2ccc(S(C)(=O)=O)cc2F)CC1`, the Potency entry in assay [1], in assay [2], in assay [4] and in assay [5] was “inactive” each time. The Potency in assay [3] is 3.79 µM (active).

Take `O=C(NCCO)c1cccc(-c2cc(Nc3ccc(OC(F)(F)F)cc3)ncn2)c1`: the Potency result in assay [1] is “inactive”. In addition, the Potency in assay [2] was 23.9 µM (active); in assay [3], 21.3 µM (active); in assay [4], 18.3 µM (active); in assay [5], 18.3 µM (active).

These data come from PubChem BioAssay (NCATS).
